Sampled rows, rich in hits. Any-hit rate of the full collection: about 12%.
Shiga inhibitor – A qHTS for Small Molecule Inhibitors of Shiga Toxin. Vero cells, Shiga toxin protein synthesis inhibition reporter. inhibition, % at 38.7 µM. 290,000 compounds, 9.2% hits. AID 2315, 2010; in the data active = inhibition mostly above about 28%, no sharp cut-off; inactive = mostly below about 43%
CHX counter – Cycloheximide Counterscreen for Small Molecule Inhibitors of Shiga Toxin; cell reporter, cycloheximide protein synthesis inhibition counterscreen; max response, %; 300,000 compounds, 12% hits; in the data active = max response mostly above about 13%, no sharp cut-off; inactive = mostly below about 14%; note: read at 38.3 µM for the half of the compounds with a filed dose
FMDV inh – High Throughput Screening for Foot and Mouth Disease Virus Antivirals; FMDV antiviral cell-based qHTS; Potency, µM (top dose mostly 57.9 µM), actives largely listed as inhibitors; 410,000 compounds, 1.2% hits; AID 1159524, 2015; calls by dose curve; tested in HEK293T cells; note: read-out not given here; nearly all actives have a fitted effect of over 45% in size
Sm TGR inh – qHTS Assay for the Inhibitors of Schistosoma Mansoni Peroxiredoxins; purified TGR, DTNB reduction, TNB absorbance 405 nm; Potency, µM (series often up to 114 µM), actives largely listed as inhibitors; 360,000 compounds, 3% hits; active = well fitted inhibition curve with a large enough effect; inconclusive = small, poorly fitted or top-dose-only effect; inactive = no such curve, though single readings can be large or run the other way; note: nearly all actives have a fitted effect of over 60% in size
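First, TGR (20 nM dispensed) and NADPH were mixed with compound. Second, a 15 min room-temperature incubation followed. Third, further NADPH and then DTNB were added to start the reaction. Finally, TNB absorbance was monitored kinetically.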
Hits are given with their value; . = inactive; ? = inconclusive; / = not tested or not shown; ! = not confirmed by another sample; [ ] = remark or other dose.

SMILES | Shiga inhibitor | CHX counter | FMDV inh | Sm TGR inh
O=C(COC(=O)c1ccccn1)NCc1cccc(Cl)c1 | / | / | . | .
COc1cccc(-c2nn(C)c3sc(C(=O)N4CCN(c5cccc(C)c5)C(C)C4)cc23)c1 (stereo not given) | / | / | . | .
Oc1csc(Cc2nc(-c3ccc(Br)cc3)cs2)n1 | 130 | 38 | . | .
N#CC1=C(N)Oc2cc(O)c(Cl)cc2C1c1cccnc1 (stereo not given) | . | . | . | 31.6µM
Cc1nc2ccc3nc(NC(=O)C4COc5ccccc5O4)sc3c2s1 (stereo not given) | . | . | . | .
O=C(CCc1ccccc1)Nc1nc2c(F)cc(F)cc2s1 | 113 | 45 | . | .
OC1(Cc2ccccc2)CCNCC1 | . | . | . | 45µM!
CN(C)c1ccc(-c2noc(C3CCN(C(=O)Nc4ccc(Cl)cc4)CC3)n2)cc1 | 52 | 16 | ? | .
COc1ccc(CCNC(=O)C2c3ccccc3C(=O)N2Cc2ccccc2)cc1OC (stereo not given) | / | / | . | .
COc1ccccc1N1C(=O)C(Cl)=C(Nc2ccccc2O)C1=O | 103 | 32 | . | 8.9µM
Cc1ccc(C(c2c(O)cc(C)n(Cc3ccco3)c2=O)N2CCC(C)CC2)cc1 (stereo not given) | / | / | ? | 10µM
CCCCn1c(C)cc2c(c1=O)C1O[C@](c3ccc(OC)cc3)(Cc3cc(OC)c(OC)cc31)O2 | . | 15 | / | ?
CCN(C(=O)Cn1cnc2onc(-c3ccc(F)cc3)c2c1=O)c1cc(C)ccc1C | / | / | . | .
O=C(CCCc1nc2ccccc2s1)Nc1ccccc1 | . | . | . | .
Cc1nc(Nc2ccc3c(c2)OCCO3)c2c(C)c(C)sc2n1 | . | 20 | . | .
Cc1ccc(/C=C/c2onc(C)c2S(=O)(=O)N2CCC(C(=O)NCc3ccc(N(C)C)cc3)CC2)cc1 | / | / | . | .
COc1ccc(OC)c(-c2nnc3n2N=C(c2ccc(OC)c(OCC4CC4)c2)CS3)c1 | / | / | 32µM | /
CCOc1cccc(C2C(C(=O)c3ccc(C)o3)=C(O)C(=O)N2CCCn2ccnc2)c1 (stereo not given) | / | / | . | ?
CCOC(=O)C1(CCOC)CCN(Cc2ccccc2-c2ccco2)CC1 | . | . | . | 35µM
CC(=O)Nc1ccc(NC(=O)C(C)OC(=O)C2(c3ccc(Cl)cc3)CCCC2)cc1 (stereo not given) | . | . | . | .
NNc1nc2c(-c3ccc(F)cc3)nnn2c2ccccc12 | 130 | 51 | . | .
CC(C)n1nnnc1SCC(=O)Nc1ccc2c(c1)OCO2 | 69.8 | 26.4 | . | .
Brc1cccc(-c2cnn3c(-c4ccccc4)cc(-c4ccccc4)nc23)c1 | / | / | . | .
O=C(Nc1nnc(SCC(=O)N2CCOCC2)s1)c1ccccc1 | . | 22 | . | .
CNc1ncc(C(=O)c2ccc(Br)cc2)s1 | 81.3 | 44.4 | . | .
SMILES | Shiga inhibitor | CHX counter | FMDV inh | Sm TGR inh
CN(C(=O)/C=C/c1cnc2ccccc2c1)C1CCCCC1 | 69.5 | 25.8 | . | .
COc1ccc(/C=C/C=C2C(=O)NC(=S)NC2=O)cc1 | / | / | 40µM | /
O=C(/C=C/c1cccc([N+](=O)[O-])c1)NC(=S)Nc1ccccc1C(=O)O | . | . | / | 18µM
Cc1ccccc1NC(=O)Cc1c(O)c2ccccc2[nH]c1=O | . | . | / | .
CCn1ncc(/C=N\NC(=O)c2ccc3c(c2)c(C)c(C)n3Cc2ccccc2)c1C | . | . | ? | .
Cc1nc2cc(-c3ccccc3)ccc2o1 | 86 | 32 | . | .[11.4 µM]
O=C(Nc1cccc(C(=O)O)c1)Nc1cccc2ccccc12 | . | 21 | . | .
O=c1c2ccccc2nc2n1CC/C2=C/N1CCN(c2cccc(C(F)(F)F)c2)CC1 | . | . | / | 32µM
COc1ccc(/C=C/C(=O)N(C)C2CCS(=O)(=O)C2)cc1 (stereo not given) | / | / | . | .
CC(C)c1ccc(OCC(=O)NC2=NCCS2)cc1 | 98.2 | 68.9 | . | .
Cc1[nH]c2ccccc2c1/C=N/NC(=O)CNC(=O)c1cccs1 | . | . | . | .
O=C(CSc1ncccn1)NCc1cccc(Cl)c1 | 95 | 42 | . | .
CC1=C(C(=O)Nc2ccccc2)C(c2cccn2C)n2ncnc2N1 (stereo not given) | / | / | ? | .
O=C(c1cc2c(s1)CCCC2)N1CCN(Cc2ccc3c(c2)OCO3)CC1 | . | . | ? | .
CSc1ccc(CCNC(=O)c2ccc(-c3nc(COc4ccc(C)cc4)c(C)o3)cc2)cc1 | / | / | . | .
C#CCOCCOCCOCCNc1nc(N2CCN(C(=O)[C@H](CCC(=O)O)n3cc(C(N)Cc4ccc(O)cc4)nn3)CC2)nc(N2CCN(C(=O)[C@H](Cc3ccc(O)cc3)n3cc(C(N)CC(C)C)nn3)CC2)n1 (stereo not given in full) | . | . | / | 14.1µM
NC(=S)N/N=C/C=C/c1ccccc1 | . | . | . | .
CC(C)N(Cc1ccccc1)C(=O)Cn1ncc2c3ccccc3n(Cc3ccccc3)c2c1=O | / | / | . | .
CC(=O)Nc1ccc(SCc2ncc(-c3ccccc3)o2)cc1 | 90 | 44 | . | .
CC(=O)c1cccc(NC(=O)Cn2c(=O)oc3cc(S(=O)(=O)NC4CCCC4)ccc32)c1 | / | / | . | .
COc1cc2c(cc1O)C(Cc1ccc(O)cc1)[N+](C)([O-])CC2 (stereo not given) | . | . | . | ?
O=C(C#Cc1cccc([N+](=O)[O-])c1)c1ccccc1 | . | . | / | .
CC(C)(C)c1ccc(C(=O)/C=C2\NC(=O)CS2)cc1 | . | 26 | . | .
CC1Oc2ccccc2N(CC(=O)Nc2ccc3c(c2)OCO3)C1=O (stereo not given) | . | . | . | .
C=CCSc1nnc(Cc2cc(=O)[nH]c(=O)[nH]2)n1-c1cc(C)ccc1C | . | . | . | 22µM
SMILES | Shiga inhibitor | CHX counter | FMDV inh | Sm TGR inh
C#CCOCCOCCOCCNc1nc(N2CCN(C(=O)[C@H]([C@@H](C)CC)n3cc([C@@H](N)CO)nn3)CC2)nc(N2CCN(C(=O)[C@H]([C@@H](C)CC)n3cc([C@@H](N)CO)nn3)CC2)n1 | . | . | / | .
O=C(Nc1cccc(Cl)c1)N1Cc2ccccc2Oc2ncccc21 | / | / | . | .
CN(Cc1ccco1)c1ncnc2ccc(-c3ccccc3Cl)cc12 | / | / | ? | .
CCOc1ccccc1NC(=O)CCc1c(C)nn(-c2ccc(N3CCOCC3)nn2)c1C | / | / | . | .
CCCOc1ccc(C(=O)ON=C2CCN(C)CC2)cc1 | . | . | . | .
CCN(Cc1ccccc1)C(=O)Cn1c(=O)n(-c2ccc(C)c(C)c2)c(=O)c2c(C)c(C)sc21 | / | / | . | .
COCCCNC(=O)Cn1c(=O)n(-c2cccc(C)c2)c(=O)c2c1c1cc(C)ccc1n2C | / | / | . | .
CCOc1ccc(NC(=O)CSc2nc(-c3ccccc3)c3cc(OCC)ccc3n2)cc1 | / | / | . | .
CC(NC(=O)c1sc2cc([N+](=O)[O-])ccc2c1Cl)C(C)(C)C (stereo not given) | . | . | . | .
COc1ccc(C[C@H]2c3cc(O)c(OC)cc3CC[N+]2(C)[O-])cc1O (stereo not given in full) | . | . | . | 18µM
O=C(NNC(=S)Nc1ccccc1C(F)(F)F)c1cccnc1 | . | 10.5 | . | .
CC(C)(C)c1ccc(/C=C/C(=O)Nc2nncs2)cc1 | 55.5 | 62.6 | . | .
COc1ccc2c(c1)NC(=O)CC(c1ccccc1)=N2 | 66 | 38 | . | .
COc1ccc(CCNc2ccncn2)cc1OC | . | . | . | .
CC1=C(C(=O)Nc2ccc(C)cc2C)C(c2ccc([N+](=O)[O-])cc2)n2ncc(C(=O)Nc3ccc(F)cc3)c2N1 (stereo not given) | / | / | . | .
COc1ccc(-n2c(Cc3cccn3C)nnc2SCC(=O)NCc2ccco2)cc1 | . | . | . | 56µM
